Source: PubChem BioAssay AID2320 (National Center for Advancing Translational Sciences (NCATS), 2010)
Records with an inconclusive call do not appear. A call without a number means that no potency is given here. Activity calls are given as the source filed them. Calls come from the whole dose curve.

Experiment: A qHTS for Small Molecule Inhibitors of Shiga Toxin (Confirmatory); note: nearly all actives have a fitted effect of over 75% in size
Settings: Cell-based Shiga toxin protection reporter assay; series mostly up to 38.3 µM
Potency is the fitted concentration of half-maximal effect.

Row | SMILES | Potency
1 | COCCCn1c(SCC(=O)OC2CCCCC2)nnc1-c1cccs1 | inactive
2 | Fc1ccccc1N=C1Nc2cccc3cccc1c23 | inactive
3 | CNC(=O)c1cccn(Cc2ccc(C(F)(F)F)cc2)c1=O | 0.1 µM (active)
4 | CC(=O)Nc1ccc(N2N=C(C)C(N=Nc3ccccc3)C2=O)cc1 (stereo not drawn) | 11.3 µM (active)
5 | O=C(O)c1cc(S(=O)(=O)Nc2ccc(OCc3ccccc3)cc2)ccc1Br | 7.11 µM (active)
6 | CCCc1nc2ccccc2c(=O)n1NC(=O)c1c(O)c2ccccc2[nH]c1=O | 14.2 µM (active)
7 | COc1ccc(NC(=O)CSc2nccn2-c2cccc(OC)c2)cc1 | inactive
8 | Cc1cc(C)c2nc(-c3ccccn3)cc(C(=O)NCc3ccco3)c2c1 | 15.9 µM (active)
9 | Cc1ccc2c(CN3CCCCC3C)cc(=O)oc2c1C (stereo not drawn) | 0.01 µM (active)
10 | CC[N+](CC)(CCO)CCCN1C(=O)C2CC=C(Cl)CC2C1=O (stereo not drawn) | inactive
11 | NS(=O)(=O)c1cc(C(=O)NCC2CCCCC2)ccc1Cl | inactive
12 | Cc1ccc(NC(=O)C(C)N=C2NS(=O)(=O)c3ccccc32)cc1 (stereo not drawn) | 0.0005 µM (active)
13 | Cc1ccc(CSc2nnc(CCCCCNC(=O)OC(C)(C)C)o2)cc1 | inactive
14 | O=C1C(Cl)=C(Nc2ccccc2)C(=O)c2ccccc21 | 3.18 µM (active)
15 | O=C(NC1CCCCC1)c1cccc(S(=O)(=O)N2CCCCC2)c1 | inactive
16 | CCOC(=O)C1(CCCc2ccccc2)CCN(C(=O)CCn2cncn2)CC1 | inactive
17 | COc1cccc(C(C(=O)NC2CCCC2)N(C(=O)c2ccco2)C2CC2)c1OC (stereo not drawn) | 8.95 µM (active)
18 | Cc1cnc(NC(=O)c2c(Cl)cnn2C)s1 | inactive
19 | O=C(CCS(=O)(=O)c1cccs1)Nc1ccc(C(=O)NCc2cccs2)cc1 | inactive

Row | SMILES | Potency
20 | Cc1noc(/C=C/c2ccco2)c1S(=O)(=O)N1CCC(C(=O)N(C)Cc2ccccc2)CC1 | 22.5 µM (active)
21 | O=C(Nc1cccc(-c2csc(Nc3ccc(Cl)cc3)n2)c1)c1ccccc1 | 6.34 µM (active)
22 | CC(=O)c1ccc(-c2cccc([C@H]3[C@@H]4C=CC[C@@H](C)[C@@H]4C(=O)N3Cc3ccccc3)c2)cc1 | inactive
23 | Cc1oncc1-c1csc(-c2ccccc2Cl)n1 | 7.98 µM (active)
24 | CCCCOC(=O)c1ccc(N=Nc2c(C)c(C#N)c(O)[nH]c2=O)cc1 | 15.9 µM (active)
25 | COc1ccccc1C(=O)Nc1ccc(N2CCN(C(C)=O)CC2)cc1 | inactive
26 | CN1CCN(C(=O)CN(C)S(=O)(=O)c2ccc(F)cc2)CC1 | inactive
27 | CC1CC(C)CN(C(=O)C(NS(=O)(=O)c2ccc(Br)s2)c2ccccc2)C1 (stereo not drawn) | 2.25 µM (active)
28 | CC(=O)c1cccc(N2C(=O)C3C4CCC(C4=C(C)C)C3C2=O)c1 (stereo not drawn) | inactive
29 | CCn1cc(C(=O)NCc2ccccc2Cl)cn1 | inactive
30 | Cc1ccc([N+](=O)[O-])cc1NC(=O)CSc1nncn1-c1ccccn1 | inactive
31 | NC(=O)C1CCN(C(=O)C2c3ccccc3C(=O)N3CCc4ccccc4C23)CC1 (stereo not drawn) | inactive
32 | COc1ccccc1NC(=O)CSc1nnc(-c2ccco2)n1Cc1ccco1 | inactive
33 | CC(=O)c1ccc2noc(-c3ccc(F)cc3)c2c1 | 11.3 µM (active)
34 | Cc1cc(NC(=O)/C=C/c2ccc(Br)cc2)no1 | 8.95 µM (active)
35 | Cc1nn(C2CCCCC2)c(N)c1-c1ccccc1 | inactive
36 | Cc1nnc(NC(=O)C2COc3ccccc3O2)s1 (stereo not drawn) | 14.2 µM (active)
37 | COc1cccc(/C=C/C(=O)c2cccc([N+](=O)[O-])c2)c1OC | inactive
38 | CON(C)S(=O)(=O)c1cccc(C(=O)NC2CCSc3ccccc32)c1 (stereo not drawn) | inactive
